Bioassay records (PubChem)
S-ASM inh: human S-ASM enzyme inhibition; AID 504937; Potency, µM (titrated, usually from 57.5 µM), without a hit: at the highest dose activity change, negative = inhibition, actives largely listed as inhibitors; hit rate 0.006% among 340,000; placental ASM, HMU-PC fluorogenic substrate, 60 min; active = well fitted inhibition curve with a large enough effect; inconclusive = small, poorly fitted or top-dose-only effect; inactive = no such curve, though single readings can be large or run the other way
Target sequence (P17405 47-631 limits assumed): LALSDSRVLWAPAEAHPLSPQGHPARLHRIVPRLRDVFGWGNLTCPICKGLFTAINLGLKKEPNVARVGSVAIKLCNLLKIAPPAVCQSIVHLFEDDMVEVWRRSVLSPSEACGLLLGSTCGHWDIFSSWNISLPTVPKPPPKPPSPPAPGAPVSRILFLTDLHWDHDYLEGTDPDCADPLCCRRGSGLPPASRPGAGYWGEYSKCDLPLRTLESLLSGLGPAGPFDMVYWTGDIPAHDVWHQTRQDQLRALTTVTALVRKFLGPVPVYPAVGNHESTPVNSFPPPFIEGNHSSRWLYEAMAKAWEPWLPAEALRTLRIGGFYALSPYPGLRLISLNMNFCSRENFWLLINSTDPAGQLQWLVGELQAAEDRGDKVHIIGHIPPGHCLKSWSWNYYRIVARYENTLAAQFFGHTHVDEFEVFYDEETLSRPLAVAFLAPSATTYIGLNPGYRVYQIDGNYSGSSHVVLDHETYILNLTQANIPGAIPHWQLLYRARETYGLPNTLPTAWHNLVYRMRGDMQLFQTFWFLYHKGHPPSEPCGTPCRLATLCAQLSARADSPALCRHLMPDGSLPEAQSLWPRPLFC
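Human placenta-derived ASM enzyme was preincubated with compound for 10 minutes at room temperature, then given fluorogenic substrate HMU-PC0 (9 uM final) for 60 minutes at 37 °C; a pH 10 stop preceded fluorescence reading at Ex 386/Em 447 nm.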
gsp ag: activates gsp, the McCune-Albright syndrome mutation; gsp mutant cells, cAMP HTRF, 30 min; Potency, µM (highest dose often 76.9 µM), without a hit: at the highest dose activation (cAMP increase), usual class: activators; hit rate 0.13% among 340,000; AID 624287; active = well fitted activation curve with a large enough effect; inconclusive = small, poorly fitted or top-dose-only effect, or another doubt; inactive = no such curve, though single readings can be large or run the other way; cell line not stated here;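 also: phosphodiesterase inhibitor Ro 20-1724 added with compounds to block cAMP breakdown; nearly all actives have a fitted effect of over 60% in size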
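Cells stably selected in G418 were plated at 2000/well, grown 16-24 hr, then given compounds in DMSO with the PDE inhibitor […] (300 uM solution added) for 30 min at 37C; cAMP was read by HTRF.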
BCR signal inh: chronic active BCR signaling inhibition | ABC-DLBCL IkBa-CBG/CBR reporter, luminescence ratio, 4 h | hit rate 0.05% among 340,000 | Potency, µM (highest dose often 46.1 µM), for inactives: at the top dose activity change, negative = inhibition, hits mostly inhibitors | AID 493014; active = well fitted inhibition curve with a large enough effect in the signal ratio, with a control signal flat, not every such curve was filed as active; inconclusive = small, poorly fitted or top-dose-only effect, or effect the other way, or a change in a side signal; the % refers to the signal ratio;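 also: plate controls were basal doxycycline-induced cells for no effect and cells given 10 µM MG132 for full effect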
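Compounds up to 46 uM were incubated four hours with TMD8 cells whose green CBG68 luciferase is fused to IkappaBalpha; red CBR luminescence normalised the signal, and concentration-effect curves were fitted to fusion, red and ratio data.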
gsp antag: gsp mutant antagonism; hit rate 0.4% among 340,000; Potency, µM (titrated, usually from 76.9 µM), for inactives: top-dose activity change, negative = inhibition, usual class: inhibitors; AID 624288; gsp-mutant cells, cAMP HTRF, 30 min; calls by dose curve; cell line not stated here;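 also: intracellular cAMP measured with PDE inhibitor Ro 20-1724 present during compound exposure; % is scaled to controls: 0 for no effect and ±100 for the full control effect; nearly all actives have a fitted effect of over 65% in size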
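HTRF cAMP measurement after 30 min RT detection following 30 min, 37C compound treatment alongside […] (added as 300 uM solution) in G418-selected cells seeded at 2000/well and grown 16–24 h.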
MBNL1-CUG inh: inhibitors of human MBNL1 binding to CUG repeat RNA; hit rate 0.036% among 280,000; Potency, µM (doses to about 57.5 µM), for the others: top-dose activity change, negative = inhibition, actives largely listed as inhibitors; TR-FRET MBNL1-His/biotin-(CUG)12 binding, 665/545 ratio; active = well fitted inhibition curve with a large enough effect in the signal ratio, with a control signal flat, not every such curve was filed as active; inconclusive = small, poorly fitted or top-dose-only effect, or effect the other way, or a change in a side signal; inactive = no such curve, though single readings can be large or run the other way; the % refers to the signal ratio; also: % is scaled to controls: 0 for no effect and ±100 for the full control effect
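Ratiometric TR-FRET (665 over 545 nm, excitation 340 nm) tracks disruption of MBNL1-His/biotin-(CUG)12 complex after 60 min at room temperature, with compounds at 92 nM to 58 uM final.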
The depositor's hits bear a star; ? = inconclusive; / = no result given; [ ] = remark or other dose. Most compounds without a hit are left out; they make up all but 0.62% or so of the library. Potency is read from the fitted curve at half-maximal effect.

SMILES	S-ASM inh	gsp ag	BCR signal inh	gsp antag	MBNL1-CUG inh
Cc1ccc(N2CCN(S(=O)(=O)c3c(C)[nH]c(=O)[nH]c3=O)CC2C)cc1 (stereo not given)	/	/	-6.7%	/	/
COc1cccc2cc(C(=O)Nc3ccc(F)cc3)c(=Nc3ccc(C(=O)O)cc3)oc12	0.2%	-23.6%	?	11.2µM*	0.7%
CCCn1nc([N+](=O)[O-])c(C(C#N)c2nc3ccccc3s2)c(Cl)c1=O (stereo not given)	-19.1%	16.7%	?	31.6µM*	?
COc1ccc(S(=O)(=O)N2CCOC23CCN(S(=O)(=O)c2ccccc2)CC3)cc1	-3.3%	-9.0%[15.4 µM]	?	-8.5%	/
COc1cccc(C2C(C(=O)c3cc4cccc(OC)c4o3)=C(O)C(=O)N2c2cc(C)on2)c1OC (stereo not given)	2.9%	?	-11.5%	-2.2%[15.4 µM]	?
O=C(COc1ccc(Cl)cc1)NCC(c1ccco1)S(=O)(=O)c1ccccc1 (stereo not given)	/	/	5.1%	/	/
S=c1[nH]nc(SCc2ccccc2)c2[nH]cnc12	?	14.1µM*	/	?	/
CC1C(=O)N2CCCc3cc(NC(=O)c4ccccc4Br)cc1c32 (stereo not given)	1.9%	?	23.1µM*	16.7%	/
COC(=O)c1ccc(CC(=O)c2ccc(O)cc2O)o1	0.4%	3.6%	?	?	3.3%
COc1ccc(CCNC(=O)c2ccc(CS(=O)(=O)c3ccc(Cl)cc3)o2)cc1OC	2.5%	-21.1%	3.2%	39.8µM*	-10.3%
CCOc1ccccc1C(=O)Nc1ccc(S(=O)(=O)Nc2cc(OC)nc(OC)n2)cc1	-12.2%	20µM*	-0.1%	2.3%	-1.3%
Cn1sc(NC(=O)c2ccc(Cl)cc2)nc1=O	0.7%	9.1%	-17.6%	-26.4%	-5.7%
CCc1cc(=O)oc2c(C)c(OS(C)(=O)=O)ccc12	307.7%	-0.8%	/	0.8%	/
COc1cccc(C(=O)C2CCCN(C(=O)CCc3scnc3C)C2)c1 (stereo not given)	-5.7%	12.2%[15.4 µM]	6.1%	-7.3%	-12.0%
Cc1csc(=O)n1CCC(=O)OCC(=O)c1c(N)n(C)c(=O)n(C)c1=O	3.7%	25.1µM*	?	2.4%	/
COc1ccc(/C=C2/SC(=S)N(c3ccc(S(=O)(=O)Nc4nccs4)cc3)C2=O)cc1	-15.0%	9.3%[15.4 µM]	?	31.6µM*	9.6%
O=C(C1=C(O)C(=O)N(CCN2CCOCC2)C1c1cccnc1)c1cc2ccccc2o1 (stereo not given)	-3.3%	?	0.0%	19.4%	20.2%
COc1cccc(NC(=O)CSc2nnc(Cc3cccs3)n2-c2ccc(C)cc2)c1	-13.6%	-2.0%	?	?	-1.9%
Cc1cc(C)c(C)c(S(=O)(=O)N2CCC(C(=O)N(C)Cc3nc4ccccc4c(=O)[nH]3)CC2)c1C	-11.4%	?	/	-9.0%	/
COc1ccc(CC(=O)Nc2nc(-c3ccc(F)c(F)c3)cs2)cc1	-4.3%	0.2%[15.4 µM]	?	?	-6.4%
Cc1cc(Cl)ccc1OCC(=O)NNC(=O)C1CCN(c2ncnc3sc(C)c(C)c23)CC1	-18.0%	16.9%	?	35.5µM*	/
CC1=Nc2ccc(C)cc2/C1=C/c1c(N)n2c(S(=O)(=O)C(C)C)nsc2nc1=O	11.8%	-19.4%	?	39.8µM*	?
COc1cc2[nH]c(=S)nc(NCCc3ccc(S(N)(=O)=O)cc3)c2cc1OC	-0.2%	12.6µM*	?	-2.7%	-1.0%
COC(=O)C1=C(C)N(Cc2ccccc2)C(=NCc2ccco2)N[C@H]1c1ccc(Br)cc1	/	/	/	/	-7.3%
CCSc1nnc(NC(=O)C(C)(C(F)(F)F)C(F)(F)F)s1	6.1%	6.9%	?	22.4µM*	-15.8%
Cc1cccc2c(N=NC(=O)c3ccc(NS(=O)(=O)c4cccs4)cc3)c(O)[nH]c12	-5.5%	-2.6%	-0.4%	25.1µM*	/
CCOC(=O)N1CCN(C(=O)CSCC(=O)Nc2nc(-c3ccc(Cl)s3)cs2)CC1	-12.1%	-28.8%	5.1%	25.1µM*	24.5%
Cc1ccc(S(=O)(=O)Nc2c(C)n(C)n(-c3ccccc3)c2=O)cc1C(=O)OC(C)C(=O)c1ccccc1 (stereo not given)	-1.4%	4.4%	/	-22.9%	/
CCn1nc([N+](=O)[O-])c(C(C#N)c2nc3ccccc3n2C)c(Cl)c1=O (stereo not given)	4.7%	-2.3%	0.0%	-4.6%	?
